Results filed as inconclusive are left out. Active and inactive are the calls of the source. Unless noted, calls come from the whole dose curve; as a rule, active = well fitted curve in the direction sought with a large enough effect in the repeat runs; inconclusive = weak or mixed curves; inactive = no such curve, though single readings can be large; an effect the other way counts as inactive or inconclusive.
Experiments:
[1] = A CellTox Green Cytotoxicity Assay to monitor cytotoxicity in HEK293 cells - 16 hour (AID 1224888); note: nearly all actives have a fitted effect of over 35% in size
Outline: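 HEK293 cells, 600/well, were preincubated 5 hours and then exposed to compounds at 37 C for up to 40 hours. A cell-impermeant cyanine dye staining dead-cell DNA was read by fluorescence at 0, 8, 16, 24, 32 and 40 h time points.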

[2] = qHTS RealTime-Glo MT Cell Viability Assay in HepG2 cells - 0 hour (AID 1224889); note: nearly all actives have a fitted effect of over 50% in size
Outline: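 Compound treatment began 5 h after plating HepG2 cells (600/well) with NanoLuc luciferase and prosubstrate. Plates stayed at 37 C for 40 h; luminescence was captured at six time points, 0 h through 40 h.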

[3] = A CellTox Green Cytotoxicity Assay to monitor cytotoxicity in HepG2 cells - 8 hour (AID 1224890); note: nearly all actives have a fitted effect of over 45% in size
Outline: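 HepG2 cells, 600/well, preincubated 5 h with CellTox Green dye, then exposed to Tox21 compounds in DMSO at 37 C for up to 40 h. Dead-cell DNA fluorescence read at the indicated time point.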

[4] = qHTS assay to identify small molecule antagonists of the estrogen receptor alpha (ER-alpha) signaling pathway using the BG1 cell line in the presence of 0.1 nM 17-beta-estradiol - cell viability counter screen (AID 1259241); note: nearly all actives have a fitted effect of over 40% in size
Outline: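 Estradiol-stimulated (0.1 nM) VM7Luc4E2 cells exposed to compounds 22 hr; viability measured by fluorescence of cleaved CellTiter-Fluor substrate after 30 min.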

[5] = qHTS assay to identify small molecule antagonists of the androgen receptor (AR) signaling pathway using the MDA cell line in the presence of 0.5 nM R1881 - cell viability counter screen (AID 1259242); note: nearly all actives have a fitted effect of over 45% in size
Outline: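 MDA-kb2 cells (MMTV-luciferase, AR/GR responsive) were treated with compounds plus 0.5 nM R1881 (final) for 16 hr at 37C, 0% CO2. Viability was then read in the same wells as live-cell protease fluorescence (CellTiter-Fluor, 30 min).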

[6] = molecular target: Estrogen receptor (Homo sapiens) (UniProt P03372); assay: qHTS assay to identify small molecule antagonists of the estrogen receptor alpha (ER-alpha) signaling pathway using the BG1 cell line in the presence of 0.1 nM 17-beta-estradiol (AID 1259244); note: nearly all actives have a fitted effect of over 50% in size
Sequence of Estrogen receptor (Homo sapiens) (P03372 whole entry, looked up): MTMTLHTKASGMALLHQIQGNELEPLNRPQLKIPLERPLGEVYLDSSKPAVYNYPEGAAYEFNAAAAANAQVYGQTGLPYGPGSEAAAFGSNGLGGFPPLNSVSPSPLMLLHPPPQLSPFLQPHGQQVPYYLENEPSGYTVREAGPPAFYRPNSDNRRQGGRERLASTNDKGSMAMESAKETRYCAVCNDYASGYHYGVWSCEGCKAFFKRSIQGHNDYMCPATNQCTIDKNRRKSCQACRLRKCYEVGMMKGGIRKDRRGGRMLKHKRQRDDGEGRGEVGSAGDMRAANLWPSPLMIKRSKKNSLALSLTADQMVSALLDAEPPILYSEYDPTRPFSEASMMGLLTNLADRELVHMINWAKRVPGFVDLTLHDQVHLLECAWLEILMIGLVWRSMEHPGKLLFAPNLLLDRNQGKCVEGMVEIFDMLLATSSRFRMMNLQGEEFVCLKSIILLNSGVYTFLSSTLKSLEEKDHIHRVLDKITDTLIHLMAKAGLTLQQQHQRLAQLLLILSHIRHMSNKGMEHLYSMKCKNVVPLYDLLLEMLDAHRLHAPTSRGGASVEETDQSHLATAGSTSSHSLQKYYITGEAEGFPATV
Outline: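 VM7Luc4E2 cells (endogenous full-length ER-alpha, 4×ERE-luciferase), kept 5 days in phenol red-free, charcoal-stripped FBS medium; 4,000 cells/well. Compounds added with 0.1 nM (final) 17beta-estradiol, 22 hr at 37C; luminescence read with ONE-Glo after 30 min.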

[7] = qHTS assay to identify small molecule HDAC inhibitors (AID 1259364); note: top concentration of the series differs between compounds; nearly all actives have a fitted effect of over 45% in size
Outline: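 Wild-type HCT-116 cells, plated overnight at 37 C, exposed to compounds 2 hr at 37 C; luminogenic HDAC-Glo substrate then added 30 min at room temperature. Luminescence reports relative endogenous class I/II HDAC activity.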

[8] = qHTS assay to identify small molecule agonists of the sonic hedgehog signaling (Shh) pathway - cell viability counter screen (AID 1259366); note: nearly all actives have a fitted effect of over 50% in size
Outline: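 Same-well cytotoxicity read. Gli1-Luc reporter 3T3 cells; compounds 24hr, 37C/5% CO2; CellTiter-Fluor fluorescence.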

[9] = qHTS assay to identify small molecule agonists of the sonic hedgehog signaling (Shh) pathway (AID 1259368; calls by dose curve;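 note: NIH/3T3-derived 3T3Gli1-Luc cells carrying a stable Gli1-driven firefly luciferase reporter; series mostly up to about 92 µM; nearly all actives have a fitted effect of over 15% in size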)
Outline: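 NIH/3T3-derived 3T3Gli1-Luc cells with stably integrated Gli1-driven firefly luciferase, 2,000 cells/well, compounds added after 4 hr. Incubated 24 hr at 37C, 5% CO2; luminescence read after 30 min with luciferase reagent at room temperature.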

[10] = qHTS assay to identify small molecule antagonists of the sonic hedgehog signaling (Shh) pathway (AID 1259369; calls by dose curve; note: nearly all actives have a fitted effect of over 45% in size)
Outline: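 NIH/3T3-derived Gli1-Luc reporter cells plated 4 h, dosed with compound, then stimulated with conditioned medium for 24 h at 37 C. Firefly luciferase luminescence read after 30 min with detection reagent at room temperature.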

[11] = molecular target: Estrogen receptor beta (Homo sapiens) (UniProt Q92731); assay: qHTS assay to identify small molecule agonists of the estrogen receptor beta (ER-beta) signaling pathway (AID 1259377; active = well fitted activation curve with a large enough effect in the signal ratio in the repeat runs, not every such curve was filed as active; the % refers to the signal ratio)
Sequence of Estrogen receptor beta (Homo sapiens) (Q92731 whole entry, looked up): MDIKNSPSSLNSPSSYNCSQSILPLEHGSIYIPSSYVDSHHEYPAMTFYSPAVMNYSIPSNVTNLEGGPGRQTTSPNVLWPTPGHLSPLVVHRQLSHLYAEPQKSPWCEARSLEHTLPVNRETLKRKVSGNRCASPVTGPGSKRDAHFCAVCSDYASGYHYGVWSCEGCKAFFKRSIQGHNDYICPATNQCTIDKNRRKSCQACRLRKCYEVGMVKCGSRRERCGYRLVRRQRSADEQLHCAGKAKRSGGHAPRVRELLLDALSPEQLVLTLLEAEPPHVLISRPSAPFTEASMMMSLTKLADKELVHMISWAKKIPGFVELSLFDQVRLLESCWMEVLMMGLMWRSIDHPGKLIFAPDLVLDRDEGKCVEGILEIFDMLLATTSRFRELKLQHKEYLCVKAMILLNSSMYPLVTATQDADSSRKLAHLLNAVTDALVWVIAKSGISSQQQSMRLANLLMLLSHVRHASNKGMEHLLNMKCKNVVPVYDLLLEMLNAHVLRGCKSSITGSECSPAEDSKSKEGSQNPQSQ
Outline: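 Read-out: beta-lactamase FRET fluorescence. Cell line: ER-beta-UAS-bla HEK293T in 2% charcoal-stripped FBS. Exposure: 16 hr at 37C. Substrate step: 2 h at room temperature.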

[12] = molecular target: Estrogen receptor beta (Homo sapiens) (UniProt Q92731); assay: qHTS assay to identify small molecule antagonists of the estrogen receptor beta (ER-beta) signaling pathway (AID 1259378; active = well fitted inhibition curve with a large enough effect in the signal ratio in the repeat runs, not every such curve was filed as active; the % refers to the signal ratio)
Outline: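 ER-beta-UAS-bla HEK293T (GripTite) cells in 2% charcoal-stripped FBS medium were preincubated 6 hr at 37C, dosed with compound, then stimulated with 1 nM E2 (final) for 16 hr; beta-lactamase reporter read by B/G FRET fluorescence after 2 hr substrate loading.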

[13] = qHTS assay to identify small molecule agonists of the androgen receptor (AR) signaling pathway in the presence of an antagonist - cell viability counter screen (AID 1259379);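 note: MDA-kb2 human breast cancer cells carrying an MMTV luciferase reporter; series mostly up to about 92 µM; nearly all actives have a fitted effect of over 25% in size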
Outline: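 MDA-kb2 cells (MMTV-luciferase, AR/GR), 3,000/well, 5 h attachment, then 3.0 µM nilutamide (final) and compounds at 15 concentrations. Viability by CellTiter-Fluor fluorescence after 16 h at 37 °C, 0% CO2, in the reporter wells.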

[14] = qHTS assay to identify small molecule agonists of the estrogen receptor beta (ER-beta) signaling pathway - cell viability counter screen (AID 1259380); note: nearly all actives have a fitted effect of over 30% in size
Outline: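 ER-beta-UAS-bla HEK293T cells in medium with 2% charcoal-stripped FBS, pre-incubated 6 hr, then treated 16 hr at 37C. Cytotoxicity read in the same wells by CellTiter-Glo luminescence after 30 min at room temperature.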

[15] = qHTS assay to identify small molecule antagonists of the estrogen receptor beta (ER-beta) signaling pathway - cell viability counter screen (AID 1259382); note: series mostly up to about 92 µM; nearly all actives have a fitted effect of over 55% in size
Outline: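 ER-beta-UAS-bla HEK293T cells in 2% charcoal-stripped FBS medium, treated with compound plus 1 nM 17-beta-estradiol for 16 h at 37C. Viability read by CellTiter-Glo luminescence after 30 min at room temperature in the same wells.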

[16] = qHTS assay to identify small molecule phospholipidosis (PLD) inducers (AID 1259344; active = well fitted curve in the direction sought with a large enough effect; an effect the other way counts as inactive or inconclusive)
Outline: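 HepG2 cells on collagen I, attached 4 h at 37 C, were co-treated with compound and LipidTOX Red dye for 24 h at 37 C, then fixed with paraformaldehyde plus Hoechst 33342 and imaged by high-content microscopy for phospholipid accumulation.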

[17] = qHTS assay to identify small molecule HDAC inhibitors - cell viability counter screen (AID 1259365); note: series mostly up to about 92 µM; nearly all actives have a fitted effect of over 50% in size
Outline: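 After overnight seeding at 1,500 cells per well, wild-type HCT-116 cultures took up compounds in DMSO for 2hr at 37 C. Viable cell content came from luminescence with CellTiter-Glo.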

[18] = qHTS assay to identify small molecule antagonists of the sonic hedgehog signaling (Shh) pathway - cell viability counter screen (AID 1259367); note: nearly all actives have a fitted effect of over 55% in size
Outline: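 NIH/3T3-derived Gli1-Luc reporter cells (2,000 per well) rested 4 hr at 37 C, then received DMSO compounds plus conditioned medium. After 23 hr of treatment, CellTiter-Fluor was added for 1 hr at 37C and fluorescence read.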
% is set by controls: 0 for no effect and ±100 for the full control effect.

COc1cc2c(cc1OC)CN(C(=O)[C@H](C)N[C@@H](CCc1ccccc1)C(=O)O)[C@H](C(=O)O)C2
inactive: Potency [1] | Potency [2] | Potency [3] | outcome [4] | outcome [5] | outcome [6] | Potency [7] | outcome [8] | outcome [9] | Potency [10] | Potency [11] | Potency [12] | outcome [13] | outcome [14] | outcome [15]

Cn1c(=O)c2[nH]c(Br)nc2n(C)c1=O
inactive: Potency [1] | Potency [2] | Potency [3] | outcome [4] | outcome [5] | outcome [16] | Potency [7] | outcome [17] | outcome [8] | outcome [18] | outcome [9] | Potency [10] | Potency [11] | Potency [12] | outcome [13] | outcome [14] | outcome [15]

CC1=NN(c2ccc(S(=O)(=O)O)cc2)C(=O)C1
inactive: Potency [1] | Potency [2] | Potency [3] | outcome [4] | outcome [5] | Potency [7] | outcome [17] | outcome [8] | outcome [18] | outcome [9] | Potency [10]

CCCCCCCCCCCCCCCCCC#N
inactive: Potency [1] | Potency [2] | Potency [3] | outcome [4] | outcome [5] | outcome [6] | Potency [7] | outcome [17] | outcome [9] | Potency [10] | Potency [11] | Potency [12] | outcome [13] | outcome [14] | outcome [15]

O=NN(CCCl)C(=O)NC1CCCCC1
inactive: Potency [1] | Potency [2] | Potency [3] | outcome [4] | outcome [5] | outcome [16] | Potency [7] | outcome [17] | outcome [18] | outcome [9] | Potency [10] | Potency [11] | Potency [12] | outcome [13] | outcome [14] | outcome [15]

CN1CCOC(c2ccccc2)c2ccccc2C1 (configuration not stated)
inactive: Potency [1] | Potency [2] | Potency [3] | outcome [4] | outcome [5] | outcome [16] | outcome [17] | outcome [8] | outcome [18] | outcome [9] | Potency [10] | Potency [11] | Potency [12] | outcome [13] | outcome [14] | outcome [15]

Cc1ccc2c(c1)C(=O)c1ccccc1C2=O
inactive: Potency [1] | Potency [2] | Potency [3] | outcome [4] | outcome [5] | outcome [6] | outcome [17] | outcome [18] | outcome [9] | Potency [10] | Potency [12] | outcome [13] | outcome [15]

O/N=C/C=N/O
inactive: Potency [1] | Potency [2] | Potency [3] | outcome [4] | outcome [5] | Potency [7] | outcome [17] | outcome [8] | outcome [18] | outcome [9] | Potency [10] | Potency [11] | Potency [12] | outcome [13] | outcome [14] | outcome [15]

CCCCOCCOC(=O)COc1ccc(Cl)cc1Cl
inactive: Potency [1] | Potency [2] | Potency [3] | outcome [4] | outcome [5] | outcome [6] | outcome [8] | outcome [18] | outcome [9] | Potency [10] | Potency [11] | Potency [12] | outcome [13]

C=CCN1C[C@H](C(=O)N(CCCN(C)C)C(=O)NCC)C[C@@H]2c3cccc4[nH]cc(c34)C[C@H]21
inactive: Potency [1] | Potency [2] | Potency [3] | outcome [4] | outcome [5] | outcome [6] | Potency [7] | outcome [17] | outcome [18] | outcome [9] | Potency [10] | Potency [11] | outcome [14] | outcome [15]

CC(C)NCC(O)c1ccc2ccccc2c1 (configuration not stated)
inactive: Potency [1] | Potency [2] | Potency [3] | outcome [4] | outcome [5] | outcome [16] | Potency [7] | outcome [17] | outcome [8] | outcome [18] | outcome [9] | Potency [10] | Potency [11] | Potency [12] | outcome [13] | outcome [15]

O=C1c2ccccc2C(=O)c2cc(Cl)ccc21
inactive: activity change [1] -0.237% [at 6.97 µM, active compounds read high] | activity change, negative = cytotoxicity [2] 1.38% [at 6.97 µM] | cytotoxicity increase [3] -0.731% [at 6.97 µM] | activity change, negative = cytotoxicity [4] 1.79% [at 8.39 µM] | viability change, negative = cytotoxic [5] 2.58% [at 8.39 µM] | activity change, negative = inhibition [6] 6.71% [at 8.39 µM] | activity change, negative = cytotoxicity [17] 6.08% [at 8.39 µM] | viability change, negative = cytotoxic [8] 3.28% [at 8.39 µM] | viability change, negative = cytotoxic [18] 1.09% [at 8.39 µM] | activity change [9] 1.3% [at 8.39 µM] | activity change, negative = inhibition [10] 20.2% [at 8.39 µM] | activation [11] 7.82% [at 8.39 µM] | activity, negative = inhibition [12] 3.18% [at 8.39 µM] | activity change, negative = cytotoxicity [13] 0.449% [at 8.39 µM] | activity change, negative = cytotoxicity [14] 1.14% [at 8.39 µM] | activity change, negative = cytotoxicity [15] 1.86% [at 8.39 µM]

C=CC/C=C/C
inactive: Potency [1] | Potency [2] | Potency [3] | outcome [4] | outcome [5] | outcome [6] | outcome [8] | outcome [18] | Potency [10] | Potency [12] | outcome [14] | outcome [15]

c1ccc2c(CC3=NCCN3)cccc2c1
inactive: Potency [1] | Potency [2] | Potency [3] | outcome [4] | outcome [5] | outcome [16] | Potency [7] | outcome [8] | outcome [18] | outcome [9] | Potency [10] | outcome [13]
